Source: PubChem BioAssay AID720518 (National Center for Advancing Translational Sciences (NCATS), 2013)
Results filed as inconclusive are left out. Active and inactive are the calls of the source. Calls come from the whole dose curve.
Potency is the fitted concentration of half-maximal effect.

Experiment: qHTS for Inhibitors of Cell Surface uPA Generation: Wild-type Protective Antigen (WT-PrAg) Counterscreen for Cherry-picked Compounds; for activity (protection): 0% is about no effect
Conditions: cells, WT protective antigen toxicity counterscreen; series mostly up to 115 µM; activity (protection): at the top concentration
For `COc1ccc(C(=O)NCC(=O)N/N=C/c2c(C)[nH]c3ccccc23)cc1`, the “activity (protection)” value was 0.57% (inactive). With `C=CCn1c(C)cc(C(=O)COC(=O)/C=C/c2cccc(OC)c2)c1C` the “activity (protection)” value was -1.08% (inactive). In the case of `CCC1=NN(C(=O)C(=O)Nc2ccc(OC)cc2)C(O)(C(F)(F)F)C1` (stereo not given), the “activity (protection)” value is reported as -0.449% (inactive). With `COCCN(C(=O)CSc1nnc(-c2ccncc2)n1C)c1c(N)n(CC(C)C)c(=O)[nH]c1=O` the “activity (protection)” value was -0.576% (inactive). For `CN(CC(=O)N(C)CC(=O)Nc1c(Cl)cccc1Cl)Cc1ccccc1F`, the “activity (protection)” value was 1.34% (inactive). With `CCN(c1ccc(OC)cc1)S(=O)(=O)c1ccc2c(c1)NC(=O)CS2` the “activity (protection)” value was -1.04% (inactive). In the case of `Cc1nc(NC(=O)CSc2nnc(C3CC3)n2C)sc1C(=O)N(C)C`, the “activity (protection)” value is reported as 1.3% (inactive). In the case of `CN(C)CCNC(=O)Nc1ccc([N+](=O)[O-])cc1`, the “activity (protection)” value is reported as -0.439% (inactive). With `COCC(=O)N1Cc2ccccc2-n2nncc2C1` the “activity (protection)” value was 1.67% (inactive). In the case of `C/C(=N\NC(=S)NC(C)C)c1ccc(Cl)s1`, the “activity (protection)” value is reported as -1.3% (inactive). With `COc1ccc(S(=O)(=O)N2CCOCC2)cc1NC(=O)CN1C(=O)NC2(CCCC2)C1=O` the “activity (protection)” value was -0.48% (inactive). For `Cc1ccc(S(=O)(=O)N2CCC(C)CC2)cc1`, the “activity (protection)” value was 0.504% (inactive). In the case of `COc1cc(/C=N/NC(=O)c2cc(-c3ccco3)nc3ccccc23)cc(OC)c1O`, the “activity (protection)” value is reported as -2.04% (inactive). In the case of `CCOC(=O)[C@H]1[C@H]2COc3ccc(Br)cc3[C@@H]2N2C(=O)c3c(C)cc(C)cc3NC(=O)[C@@]12C`, the “activity (protection)” value is reported as 1.23% (inactive). For `Cc1ccnc(N2CCN(C(=O)CSc3nc4ccccc4nc3N3CCC(C)CC3)CC2)c1`, the “activity (protection)” value was -2.13% (inactive). In the case of `O=C(N/C(=C\c1cccc([N+](=O)[O-])c1)C(=O)N1CCOCC1)c1ccc([N+](=O)[O-])cc1`, the “activity (protection)” value is reported as 0.117% (inactive). In the case of `O=C(N/N=C/c1cccnc1)c1ccccc1[N+](=O)[O-]`, the “activity (protection)” value is reported as -1.19% (inactive). With `CCN(CC)CCNC(=O)/C(=C/c1cn(CC)c2ccccc12)NC(=O)c1cc(OC)c(OC)c(OC)c1` the “activity (protection)” value was 0.845% (inactive). In the case of `COc1cc(CCC(=O)OCC(=O)NCc2ccccc2)cc(OC)c1OC`, the “activity (protection)” value is reported as 0.75% (inactive). In the case of `C/C=C(/C(=C/C)c1ccc(O)cc1)c1ccc(O)cc1`, the “activity (protection)” value is reported as -2.13% (inactive). With `O=C(NNC(=O)c1ccc2ccccc2c1)Nc1ccc(F)cc1` the “activity (protection)” value was 1.47% (inactive). For `O=C(O)c1cc(N=Nc2c(O)[nH]c3ccc([N+](=O)[O-])cc23)ccc1Cl`, the “activity (protection)” value was -1.2% (inactive). For `Cc1ccc2nc(Nc3ccc(Cl)cc3)c3nncn3c2c1`, the “activity (protection)” value was 1.05% (inactive). In the case of `Cc1oc(-c2ccccc2F)nc1CS(=O)CC(=O)NCc1ccc(F)cc1` (stereo not given), the “activity (protection)” value is reported as -1.42% (inactive). For `C=CCOC(=O)C1=C[C@H](c2ccc(C(F)(F)F)cc2)[C@@H](CCCO)[C@H](OCC)O1`, the “activity (protection)” value was -1.89% (inactive). In the case of `Cn1nc(N2CCN(S(=O)(=O)c3ccccc3)CC2)c(=O)n(C)c1=O`, the “activity (protection)” value is reported as -0.197% (inactive). With `CC1CC(C)CN(CCCNC(=O)CN2C(=O)CSc3ccc(S(=O)(=O)N4CCOCC4)cc32)C1` (stereo not given) the “activity (protection)” value was 0.935% (inactive). In the case of `O=[N+]([O-])c1cccc2c(N3CCOCC3)ccnc12`, the “activity (protection)” value is reported as -2.37% (inactive). For `COc1cc(NC(=O)CSc2nnc3ccc(-c4ccncc4)nn23)cc(OC)c1`, the “activity (protection)” value was 1.47% (inactive). In the case of `Cc1ccc(C)c(S(=O)(=O)Nc2ccccc2C(=O)Nc2cc(C)on2)c1`, the “activity (protection)” value is reported as -1.99% (inactive). For `O=C(NCc1ccco1)/C(=C\c1cccs1)NC(=O)c1ccccc1`, the “activity (protection)” value was -0.228% (inactive). For `COc1ccccc1NC(=O)N1C[C@@H]2C[C@@H](C1)c1cccc(=O)n1C2`, the “activity (protection)” value was 0.274% (inactive). For `CCC(C)C(NC(=O)c1ccccc1)C(=O)Nc1ccc(S(=O)(=O)Nc2cc(C)nc(C)n2)cc1` (stereo not given), the “activity (protection)” value was 0.77% (inactive). In the case of `Cc1cccc(Nc2ccc(NCc3ccccc3)nn2)c1`, the “activity (protection)” value is reported as -1.9% (inactive). In the case of `COC(=O)c1c(NC(=O)c2c(OC)cccc2OC)sc2c1C(C(=O)OC)CC2` (stereo not given), the Potency is reported as 46.5 µM (active). For `CCCCn1c(N)c(N(CCC(C)C)C(=O)c2sc3nc4n(c(=O)c3c2C)CCC4)c(=O)[nH]c1=O`, the “activity (protection)” value was 4.42% (inactive). For `O=C(NCCc1cn2ccsc2n1)c1cccs1`, the “activity (protection)” value was -0.486% (inactive). In the case of `CCOc1ccc(C2(C)CC(=O)N(C)C2=O)cc1` (stereo not given), the “activity (protection)” value is reported as -1.37% (inactive). For `CC(C)(C)OC(=O)C[C@@H]1C/C=C\C[C@@H](CC(=O)N(CCO)Cc2ccccc2)C(=O)N[C@H](Cc2c[nH]c3ccccc23)COC1=O`, the “activity (protection)” value was -2.13% (inactive). In the case of `Cn1cc(SCC(=O)Nc2nccs2)c2ccccc21`, the “activity (protection)” value is reported as -1.59% (inactive).
